POLB inh: qHTS Assay for Inhibitors of DNA Polymerase Beta; P06746; Pol beta primer extension/strand displacement, fluorescence kinetic; 340,000 compounds, 1.3% hits; AID 485314, 2010; Potency, µM (highest dose often 114 µM), without a hit: at the top dose activity change, negative = inhibition, actives largely listed as inhibitors; note: % is set by controls: 0 for no effect and ±100 for the full control effect
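10 nM enzyme + cpd, 15 min RT; start with substrate 50 nM final; read 0 min and after 10 min RT. Corrected, normalized data; 4-parameter Hill curve fit.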
POLK inh: qHTS for Inhibitors of Polymerase Kappa; DNA polymerase kappa (Homo sapiens), Q9UBT6; purified Pol kappa, fluorescent DNA synthesis assay, 10 min; Potency, µM (highest dose often 107 µM), inactives show at the highest dose activity, negative = inhibition, usual class: inhibitors; 400,000 compounds, 0.53% hits; note: % is set by controls: 0 for no effect and ±100 for the full control effect
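First, compounds were pin-transferred onto 10 nM Pol kappa. After 15 min at room temperature, substrate was added to 50 nM final. Fluorescence was then measured kinetically at 0 and 10 min.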
Pol eta inh: qHTS for Inhibitors of Polymerase Eta. DNA polymerase eta (Homo sapiens), Q9Y253. recombinant Pol eta, fluorescent DNA replication assay. 390,000 compounds, 1.2% hits. Potency, µM (highest dose often 114 µM), without a hit: top-dose activity change, negative = inhibition, hits mostly inhibitors; note: % is set by controls: 0 for no effect and ±100 for the full control effect
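Pol eta (10 nM) was preincubated with compounds for 15 min at room temperature, after which fluorescent replication substrate (50 nM final) was added to start the reaction. Fluorescence was read kinetically at 0 and 10 min.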
Pol iota inh: qHTS for Inhibitors of Polymerase Iota | Potency, µM (doses to about 115 µM), inactives show top-dose activity, negative = inhibition, hits mostly inhibitors | DNA polymerase iota (Homo sapiens), Q9UNA4 | Pol iota fluorescent replication assay, 10 min | 390,000 compounds, 1% hits
Target sequence (Q9UNA4 whole entry, looked up): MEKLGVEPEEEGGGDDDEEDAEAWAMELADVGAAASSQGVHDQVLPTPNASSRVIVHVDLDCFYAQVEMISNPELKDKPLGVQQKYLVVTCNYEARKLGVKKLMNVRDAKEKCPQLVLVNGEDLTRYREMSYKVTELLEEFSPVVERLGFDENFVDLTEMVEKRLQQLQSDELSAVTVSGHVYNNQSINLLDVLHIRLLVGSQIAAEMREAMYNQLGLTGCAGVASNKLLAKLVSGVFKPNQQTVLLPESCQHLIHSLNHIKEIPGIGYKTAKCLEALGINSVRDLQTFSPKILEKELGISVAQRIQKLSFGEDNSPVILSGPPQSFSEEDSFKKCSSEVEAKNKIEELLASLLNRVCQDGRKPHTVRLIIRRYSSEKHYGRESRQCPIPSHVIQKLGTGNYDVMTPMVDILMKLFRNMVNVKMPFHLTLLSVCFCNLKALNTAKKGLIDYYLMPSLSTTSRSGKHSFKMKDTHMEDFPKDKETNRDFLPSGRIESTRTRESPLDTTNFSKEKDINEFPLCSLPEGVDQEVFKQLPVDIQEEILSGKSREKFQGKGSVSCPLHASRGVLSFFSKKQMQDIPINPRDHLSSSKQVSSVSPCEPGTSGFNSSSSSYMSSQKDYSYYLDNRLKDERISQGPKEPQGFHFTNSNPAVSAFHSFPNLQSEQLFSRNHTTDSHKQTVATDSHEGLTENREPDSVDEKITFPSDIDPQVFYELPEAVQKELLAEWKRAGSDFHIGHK
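Pol iota at 10 nM preincubated 15 min with compounds at room temperature; reaction started with fluorescent substrate, 50 nM final. Fluorescence read kinetically at 0 and 10 min; buffer-only wells as negative control.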
TDP1 block: qHTS Assay for Inhibitors of Tyrosyl-DNA Phosphodiesterase (TDP1) | Potency, µM (top dose mostly 130 µM), without a hit: at the highest dose activity change, negative = inhibition, hits mostly inhibitors | AID 485290, 2010 | recombinant TDP1, AlphaScreen DNA substrate cleavage | Tyrosyl-DNA phosphodiesterase 1 (Homo sapiens), Q9NUW8 | 350,000 compounds, 0.28% hits; note: % is set by controls: 0 for no effect and ±100 for the full control effect; nearly all actives have a fitted effect of over 40% in size
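Enzyme-compound mixtures sat 15 min at room temperature, followed by a 5 min reaction with 15 nM final substrate and 10 min with AlphaScreen beads. Recombinant human Tdp1 was used at 1 nM final.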
FEN1 inhibitor: qHTS Assay for the Inhibitors of Human Flap endonuclease 1 (FEN1); Recombinant FEN1 flap cleavage, fluorescence, 15 min; Potency, µM (highest dose often 114 µM), inactives show at the highest dose activity change, negative = inhibition, usual class: inhibitors; 390,000 compounds, 0.35% hits; AID 588795, 2011; note: % is set by controls: 0 for no effect and ±100 for the full control effect; nearly all actives have a fitted effect of over 65% in size
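Reaction started by adding substrate (50 nM final) to 10 nM enzyme after 15 min room-temperature compound preincubation. Reads at 0 and 15 min, with data normalized and fitted to a four-parameter Hill equation.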
Active calls of the source: *; ? = inconclusive; nt = no result given; ! = a repeat was not active; [ ] = dose if it differs, or a comment. Shown are actives, neighbours in structure and some others; about 2.4% of the full set was active somewhere. Calls come from the whole dose curve; as a rule, active = well fitted curve in the direction sought with a large enough effect; inconclusive = small, poorly fitted or top-dose-only effect, or another doubt; inactive = no such curve, though single readings can be large; an effect the other way counts as inactive or inconclusive. Potency is the fitted concentration of half-maximal effect.

SMILES	POLB inh	POLK inh	Pol eta inh	Pol iota inh	TDP1 block	FEN1 inhibitor
COc1ccc(CNC(=O)c2ccc(N3CCCC3)c(NC(=O)NCc3ccc(C)cc3)c2)cc1	32%	-8%[60.1 µM]	-16%	-3%	-1%	-3%
Cc1ccc(C)c(Nc2nc3ccc(C)cc3n3cnnc23)c1	33%	-11%	-2%	121%	nt	-2%
C[C@@H]1CN([C@@H](C)CO)C(=O)CCCn2nncc2CO[C@H]1CN(C)S(=O)(=O)c1ccccc1C#N	nt	nt	-2%	nt	nt	nt
O=C(c1ccco1)N1CCN(c2ccc(Cl)c(Cl)c2)CC1	nt	-16%	-16%	18%	nt	3%
O=C(CCS(=O)(=O)c1cc(Br)cc2c1N(C(=O)C1CC1)CC2)Nc1ccc(F)cc1	14%	19%	-12%	25%	0%	-3%
CC1=NNC(=O)C1Oc1ccccc1 (stereo unspecified)	-2%	-9%	-8%	25µM*	nt	1%
CCOc1cc(CNc2ccc(N(C)C)cc2)cc(Br)c1OCC(=O)NC(C)(C)C	-23%	-12%	-6%	8.9µM*	6%	-24%
Cc1ccc(C)c(N(CC(=O)NCCSCc2ccco2)S(C)(=O)=O)c1	28µM*	79µM*	22µM*	?	2%	-13%
CCn1c(SCC(=O)NCc2ccco2)nnc1-c1cccs1	32µM*	-12%	0%	-7%	50µM*	0%
Cc1oc(C(=O)O)cc1COc1ccc2c(C)cc(=O)oc2c1	?	-25%	22µM*	-14%	?	-5%
CN(C)c1ccc(CN(Cc2ccco2)C(=O)c2ccco2)cc1	0%	-8%	-2%	-9%	17%	12%
CCN1CCN(c2cc(C)c3cc(NC(=O)c4ccc(OC)c(OC)c4)ccc3n2)CC1	8.9µM*	?	?	?	3%	?
C(=N\Nc1nc2ccccc2s1)/c1cccs1	7%	0%	-9%	-20%	3%	-2%
Cc1ccc(C)c(N2CCN(C(c3ccc(F)cc3)c3nnc(-c4ccccc4)o3)CC2)c1 (stereo unspecified)	10%	?	-8%	89µM*	0%	?
CCS(=O)(=O)N1Cc2ccccc2CC1C(=O)Nc1cc(S(C)(=O)=O)ccc1Cl (stereo unspecified)	-11%	?	?	35µM*	4%	9%
Cc1ccc(OCC(=O)Nc2nonc2-c2ccc(Br)cc2)cc1C	30%	-7%	nt	-6%	-3%	-14%
O=c1cc(-c2ccccc2O)oc2cc(O)ccc12	nt	-6%[60.1 µM]	nt	nt	-10%[56.1 µM]	nt
CN(CC(=O)Nc1ccccc1Cl)C(=O)c1cccc(-n2cccc2)c1	nt	-13%	-7%	-8%	nt	-2%
COC(=O)CN(c1nc(C)c(Br)c(OC)n1)S(=O)(=O)c1ccc(C)cc1	1%	3%	-11%	?	2%	-11%
COc1ccccc1Nc1nn2c(=O)c3ccc(C(=O)NC4CCC(C)CC4)cc3nc2s1 (stereo unspecified)	0%	7%	-2%	5%	8%	3%
O=C(CCS(=O)(=O)c1cc2c(cc1Cl)NC(=O)CO2)NCc1ccccc1Cl	-32%	0%	-15%	28%	-4%	-8%
O=C(Nc1nnc(S(=O)(=O)N2CCCc3ccccc32)s1)c1ccccc1	?	-9%	?	23%	5%	2%
CS(=O)(=O)C1=NSC2=NC(=O)/C(=C\c3ccc(OC(=O)c4ccco4)cc3)C(=N)N21	?	nt	nt	nt	-21%	nt
COc1ccc(NC(=O)C(C)N2c3cccc4cccc(c34)S2(=O)=O)cc1 (stereo unspecified)	-22%	-20%	-15%	-1%	nt	-13%
Cc1[nH]n(C(N)=S)c(=O)c1N=Nc1ccc([N+](=O)[O-])cc1Cl	29%	-14%	-24%	40µM*	nt	2%
SMILES	POLB inh	POLK inh	Pol eta inh	Pol iota inh	TDP1 block	FEN1 inhibitor
CN(C)c1ccc(CNC(=O)CCS(=O)(=O)c2ccc3c(c2)n(C)c(=O)c(=O)n3C)cc1	25µM*	0%	-16%	5%	nt	-2%
Cn1c2ccccc2c(=O)c2c(=O)n(C3CCCCC3)c(-c3cccs3)nc21	39%	12%	-7%	57%	5%	56µM*
CC(=O)Oc1ccc(/C=N\NC(=O)c2cc3c(ccc4ccccc43)o2)cc1	?	10%	-11%	17%	nt	11%
O=C(CN1C(=O)COc2ccc(S(=O)(=O)N3CCCC3)cc21)N1CCN(c2ccccc2F)CC1	3%	8%	-16%	40%	4%	1%
O=C(Cc1cccs1)Nc1ccc(N2CCOCC2)cc1	25µM*	-26%	25µM*	?	-1%	-2%
O=C(Oc1ccc([N+](=O)[O-])cc1)C1CC(=O)N(c2ccc3c(c2)OCCO3)C1 (stereo unspecified)	nt	-42%	?	79µM*	nt	-3%
COc1ccc(CCNC(=O)CCn2c(=O)c3ccccc3n(Cc3ccccc3)c2=O)cc1OC	29%	-6%	2%	-5%	-1%	-13%
O=C(Nc1cccc(S(=O)(=O)N2CCOCC2)c1)c1ccc2ccccc2n1	1%	5%	-6%	7%	1%	-21%
O=C(O)C1Nc2c(Cl)cc(Cl)cc2C2C=CCC12 (stereo unspecified)	?	8.9µM*	2.8µM*	4µM*	nt	22µM*
Cc1ccc(C)c(NC(=O)CN2C(=O)CCc3cc(S(=O)(=O)N4CCCCC4)ccc32)c1	-2%	-2%[60.1 µM]	-17%	11%	-1%	-12%
C[C@@H]1C(NC(=O)c2ccccc2)CC2CC1C2(C)C (stereo partly specified)	-3%	3%	-16%	18%	10µM*	3%
O=C1CCCC2=C1C1(CCSCC1)N=C(Nc1nc3ccccc3o1)N2	nt	nt	nt	nt	0%	nt
CS(=O)(=O)N(CC(=O)NCc1ccco1)c1ccc(OCc2ccccc2)cc1	16µM*	-13%	-13%	?	2%	-7%
O=C(Cn1cnc2c(nnn2-c2cccc(F)c2)c1=O)Nc1ccc2c(c1)OCCO2	22%	-11%	1%	12%	1%	-1%
O=C(COC(=O)c1cccc(S(=O)(=O)N2CCc3ccccc3C2)c1)NCc1ccco1	18µM*	-23%	-10%	-15%	-7%	-7%
Nc1nc(=S)ss1	nt	-12%	-2%	28µM*	nt	-27%
CCc1ccc(NC(=O)CS(=O)CC(=O)Nc2ccc(F)cc2F)cc1 (stereo unspecified)	40µM*	-22%	-4%	?	nt	-4%
Cc1cccc(CC(=O)NC2CC(=O)N(c3cccc(F)c3)C2)c1 (stereo unspecified)	9%	0%[60.1 µM]	-23%	36%	0%	-5%

Compound activity: PubChem BioAssay, National Center for Advancing Translational Sciences (NCATS)
